Inconclusive results are not listed. Activity calls are given as the source filed them. Unless noted, calls come from the whole dose curve; as a rule, active = well fitted curve in the direction sought with a large enough effect in the repeat runs; inconclusive = weak or mixed curves; inactive = no such curve, though single readings can be large; an effect the other way counts as inactive or inconclusive.
Columns and labels:
[1] = qHTS assay to identify small molecule agonists of the peroxisome proliferator-activated receptor delta (PPARd) signaling pathway - cell viability counter screen (AID 743211); note: nearly all actives have a fitted effect of over 55% in size
Procedure, shortened: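 Luminescent ATP viability assay (CellTiter-Glo, 30 min RT) in UAS-bla HEK293H cells carrying the PPAR delta reporter construct, 3000 cells/well, after a 17 h compound treatment at 37 C.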

[2] = qHTS assay to identify small molecule antagonists of the peroxisome proliferator-activated receptor delta (PPARd) signaling pathway - cell viability counter screen (AID 743213); note: nearly all actives have a fitted effect of over 50% in size
Procedure, shortened: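 HEK293H cells with the PPARd UAS-bla reporter, co-treated 17 h at 37 C with compounds and L165041 (300 nM final), were lysed with CellTiter-Glo. Luminescence indicated viable cell content.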

[3] = qHTS assay to identify small molecule agonists of the farnesoid-X-receptor (FXR) signaling pathway - cell viability counter screen (AID 743218); note: nearly all actives have a fitted effect of over 45% in size
Procedure, shortened: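 Quantitative HTS counter screen measuring ATP-based viability via CellTiter-Glo luminescence in HEK 293T cells carrying a UAS-driven beta-lactamase reporter, after 16 h compound exposure at 37 C.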

[4] = qHTS assay to identify small molecule antagonists of the farnesoid-X-receptor (FXR) signaling pathway - cell viability counter screen (AID 743221; active = well fitted cell-killing curve with a large enough effect in the repeat runs, not every such curve was filed as active; note: nearly all actives have a fitted effect of over 50% in size)
Procedure, shortened: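 In GeneBLAzer FXR-UAS-bla HEK 293T cells stimulated with 50 uM chenodeoxycholic acid (final), compounds acted for 16 h at 37 C. Viability was assessed afterwards by CellTiter-Glo luminescence.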

[5] = molecular target: Vitamin D3 receptor (Homo sapiens) (UniProt P11473); assay: qHTS assay to identify small molecule agonists of the vitamin D receptor (VDR) signaling pathway (AID 743222; calls by dose curve)
Sequence of Vitamin D3 receptor (Homo sapiens) (P11473 whole entry, looked up): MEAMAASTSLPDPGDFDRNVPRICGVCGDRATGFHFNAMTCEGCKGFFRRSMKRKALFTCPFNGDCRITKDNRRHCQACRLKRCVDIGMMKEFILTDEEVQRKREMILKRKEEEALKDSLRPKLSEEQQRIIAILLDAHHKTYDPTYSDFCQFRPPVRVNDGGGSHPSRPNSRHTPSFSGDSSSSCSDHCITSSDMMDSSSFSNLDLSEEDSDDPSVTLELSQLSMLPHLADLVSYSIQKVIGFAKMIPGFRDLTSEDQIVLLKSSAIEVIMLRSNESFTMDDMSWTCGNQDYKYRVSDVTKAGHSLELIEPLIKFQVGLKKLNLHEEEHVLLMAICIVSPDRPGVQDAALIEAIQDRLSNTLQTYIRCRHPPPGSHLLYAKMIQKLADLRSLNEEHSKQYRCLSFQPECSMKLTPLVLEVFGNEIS
Procedure, shortened: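 Tox21 cell reporter format: VDR-bla line, 16 h compound exposure in 5% CO2 at 37C, then fluorescence intensity after 2 h with LiveBLAzer B/G FRET substrate.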

[6] = molecular target: Vitamin D3 receptor (Homo sapiens) (UniProt P11473); assay: qHTS assay to identify small molecule antagonists of the vitamin D receptor (VDR) signaling pathway (AID 743223; active = well fitted inhibition curve with a large enough effect in the signal ratio in the repeat runs, not every such curve was filed as active; the % refers to the signal ratio)
Procedure, shortened: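 Agonist 1alpha,25-dihydroxyvitamin D3 (3 nM in well) was added with each compound to VDR-bla cells preincubated 4 h. Cells stood 16 h at 37C, then FRET substrate 2 h at room temperature; fluorescence intensity recorded.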

[7] = qHTS assay to identify small molecule agonists of the vitamin D receptor (VDR) signaling pathway - cell viability counter screen (AID 743224); note: series mostly up to about 63 µM; nearly all actives have a fitted effect of over 50% in size
Procedure, shortened: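 CellTiter-Glo viability readout on VDR-bla cells, measured after 16 h of compound treatment at 37C in the same wells.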

[8] = qHTS assay to identify small molecule agonists of the NFkB signaling pathway (AID 1159509; active = well fitted curve in the direction sought with a large enough effect in the signal ratio in the repeat runs, not every such curve was filed as active; the % refers to the signal ratio; note: series mostly up to about 61 µM)
Procedure, shortened: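 Beta-lactamase reporter assay run in quantitative high-throughput format on an NF-kB-responsive ME-180 line, with 5 hr compound treatment and a FRET-based blue/green fluorescence readout.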

[9] = qHTS assay to identify small molecule agonists of the NFkB signaling pathway - cell viability counter screen (AID 1159515; calls by dose curve; note: series mostly up to about 61 µM; nearly all actives have a fitted effect of over 55% in size)
Procedure, shortened: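 Tox21 library compounds were tested for cytotoxicity against NFkB-bla ME-180 cells during a 5 hr exposure at 37 C. CellTiter-Glo luminescence served as the viability read-out.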

[10] = qHTS assay to identify small molecule agonists of the endoplasmic reticulum stress response signaling pathway (AID 1159516; active = well fitted activation curve with a large enough effect in the signal ratio in the repeat runs, not every such curve was filed as active; the % refers to the signal ratio)
Procedure, shortened: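 Fluorescence at 460 and 530 nm (405 nm excitation) reports beta-lactamase from an ER stress response element in HeLa cells treated 5 hr at 37 C.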

[11] = qHTS assay to identify small molecule agonists of the endoplasmic reticulum stress response signaling pathway - cell viability counter screen (AID 1159517; calls by dose curve; note: nearly all actives have a fitted effect of over 50% in size; note: potency is the fitted concentration of half-maximal effect)
Procedure, shortened: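 Steps: seed 1,500 ESRE-bla HeLa cells per well; incubate overnight at 37 C, 5% CO2; add compounds in DMSO for 5 hr; run FRET substrate 2 hr RT; add CellTiter-Glo, wait 30 min, read luminescence.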

[12] = qHTS assay to identify small molecule antagonists of the retinoid-related orphan receptor gamma (ROR-gamma) signaling pathway - cell viability counter screen (AID 1159520); note: nearly all actives have a fitted effect of over 50% in size
Procedure, shortened: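 Tet-on ROR gamma CHO cells were given compounds for 2 hr, then doxycycline hyclate at 1 uM final, and incubated 16 hr at 37 C. Viability was measured as ATP content by CellTiter-Glo luminescence.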

[13] = molecular target: Nuclear receptor ROR-gamma (Homo sapiens) (UniProt P51449); assay: qHTS assay to identify small molecule antagonists of the retinoid-related orphan receptor gamma (ROR-gamma) signaling pathway (AID 1159521; note: nearly all actives have a fitted effect of over 50% in size; note: potency is the fitted concentration of half-maximal effect)
Procedure, shortened: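 CHO cells expressing RORγ under a TET-on promoter, luciferase under RORE control. Dox 1 uM final, 16 h; compounds added 2 h prior. Luminescence decrease measured.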

[14] = qHTS assay to identify small molecule agonists of the AP-1 signaling pathway - cell viability counter screen (AID 1159525; calls by dose curve; note: nearly all actives have a fitted effect of over 55% in size)
Procedure, shortened: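 Same-well cytotoxicity counter screen of the Tox21 10K library in ME-180 cells. The readout is ATP-dependent luminescence after 5 h compound treatment. Data are normalised to DMSO and tetra n-octyl ammonium bromide controls.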

[15] = qHTS assay to identify small molecule agonists of the AP-1 signaling pathway (AID 1159526; calls by dose curve)
[16] = molecular target: Peroxisome proliferator-activated receptor delta (Homo sapiens) (UniProt Q03181); assay: qHTS assay to identify small molecule agonists of the peroxisome proliferator-activated receptor delta (PPARd) signaling pathway (AID 743212; calls by dose curve)
Sequence of Peroxisome proliferator-activated receptor delta (Homo sapiens) (Q03181 whole entry, looked up): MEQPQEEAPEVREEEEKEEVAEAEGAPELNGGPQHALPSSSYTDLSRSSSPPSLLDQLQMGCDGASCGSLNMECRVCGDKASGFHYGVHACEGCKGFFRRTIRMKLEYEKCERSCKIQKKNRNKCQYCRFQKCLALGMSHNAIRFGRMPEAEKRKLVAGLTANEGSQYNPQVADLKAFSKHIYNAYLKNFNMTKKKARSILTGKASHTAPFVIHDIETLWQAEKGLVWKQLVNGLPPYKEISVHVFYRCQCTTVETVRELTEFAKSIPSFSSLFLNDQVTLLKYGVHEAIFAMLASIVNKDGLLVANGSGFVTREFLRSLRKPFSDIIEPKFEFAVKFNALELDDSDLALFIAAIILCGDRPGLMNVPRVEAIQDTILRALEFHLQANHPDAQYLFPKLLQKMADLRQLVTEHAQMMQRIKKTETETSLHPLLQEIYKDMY
Procedure, shortened: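 Read-out: beta-lactamase FRET fluorescence after 2 h room-temperature incubation with LiveBLAzer B/G substrate. Cells were HEK293H carrying a UAS-bla reporter for PPARd, treated at 37 C with DMSO-dissolved compounds.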

[17] = qHTS assay to identify small molecule antagonists of the vitamin D receptor (VDR) signaling pathway - cell viability counter screen (AID 743225); note: nearly all actives have a fitted effect of over 50% in size
Procedure, shortened: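 Luminescent cell viability (CellTiter-Glo) in VDR-bla HEK 293T cells after 16 h compound exposure at 37C in the presence of 3 nM final 1-alpha,25-dihydroxy vitamin D3.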

[18] = molecular target: Peroxisome proliferator-activated receptor delta (Homo sapiens) (UniProt Q03181); assay: qHTS assay to identify small molecule antagonists of the peroxisome proliferator-activated receptor delta (PPARd) signaling pathway (AID 743215; active = well fitted inhibition curve with a large enough effect in the signal ratio in the repeat runs, not every such curve was filed as active; the % refers to the signal ratio;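 note: cells stimulated with agonist L165041 at 300 nM final during compound exposure; series mostly up to about 62 µM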)
Procedure, shortened: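 Here, a reporter line (HEK293H, beta-lactamase under a UAS) measures PPARd signaling. Compounds are tested against agonist L165041 at 300 nM final concentration over 17 h at 37 C, with fluorescence read after substrate.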

[19] = molecular target: Bile acid receptor (Homo sapiens) (UniProt Q96RI1); assay: qHTS assay to identify small molecule antagonists of the farnesoid-X-receptor (FXR) signaling pathway (AID 743217; active = well fitted inhibition curve with a large enough effect in the signal ratio in the repeat runs, not every such curve was filed as active; the % refers to the signal ratio)
Sequence of Bile acid receptor (Homo sapiens) (Q96RI1 whole entry, looked up): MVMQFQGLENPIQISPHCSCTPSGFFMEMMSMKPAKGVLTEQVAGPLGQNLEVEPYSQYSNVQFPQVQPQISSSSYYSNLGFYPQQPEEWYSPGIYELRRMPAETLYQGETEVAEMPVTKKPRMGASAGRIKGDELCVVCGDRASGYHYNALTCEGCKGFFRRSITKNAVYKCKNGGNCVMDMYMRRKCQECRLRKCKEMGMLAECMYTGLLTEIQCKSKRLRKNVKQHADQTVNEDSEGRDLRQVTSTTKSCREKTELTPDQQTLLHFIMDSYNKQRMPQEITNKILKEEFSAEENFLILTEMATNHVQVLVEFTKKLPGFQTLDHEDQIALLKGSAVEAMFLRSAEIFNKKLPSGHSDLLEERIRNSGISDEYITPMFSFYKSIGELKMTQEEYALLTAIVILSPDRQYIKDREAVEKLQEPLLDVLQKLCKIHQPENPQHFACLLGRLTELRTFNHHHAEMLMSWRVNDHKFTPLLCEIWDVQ
Procedure, shortened: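 Test compounds are pin-transferred onto FXR-bla HEK 293T cells, then chenodeoxycholic acid is added at 50 uM final. After 16 h at 37 °C, LiveBLAzer B/G substrate is applied for 2 h at room temperature and fluorescence read.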

[20] = molecular target: Bile acid receptor (Homo sapiens) (UniProt Q96RI1); assay: qHTS assay to identify small molecule agonists of the farnesoid-X-receptor (FXR) signaling pathway (AID 743220; active = well fitted activation curve with a large enough effect in the signal ratio in the repeat runs, not every such curve was filed as active; the % refers to the signal ratio)
Procedure, shortened: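 FXR-UAS-bla HEK 293T cells carrying a UAS-driven beta-lactamase reporter were plated for 5 h at 37C/5% CO2, then exposed to DMSO-dissolved Tox21 10K compounds for 16 h at 37C. A LiveBLAzer B/G FRET substrate was loaded for 2 h at room temperature before fluorescence reading.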

Measured: Potency

CNC(=O)Oc1cccc(C(C)C)c1
not listed: [16] | [17] | [18] | [19] | [20]
inactive: all other assays above

Cc1ncsc1CCCl
not listed: [2] | [3] | [18] | [19] | [20]
inactive: all other assays above

Cc1cccc(C#N)c1
not listed: [3] | [6] | [16] | [17]
inactive: all other assays above

COc1cc(C[C@@H](C)N)c(OC)cc1C
not listed: [1] | [17]
inactive: all other assays above

CCOP(=O)(N=C1SCCS1)OCC
not listed: [5] | [6] | [19] | [20]
inactive: all other assays above

O=[N+]([O-])c1ccc2c3c(cccc13)CC2
not listed: [1]
inactive: all other assays above

COc1ncc(F)c2nc(S(=O)(=O)Nc3c(F)cccc3F)nn12
not listed: [5] | [6] | [19] | [20]
inactive: all other assays above

COc1ccc(C(=O)N2CCCC2=O)cc1
not listed: [5] | [19] | [20]
inactive: all other assays above

COCC(=O)N(c1c(C)cccc1C)N1CCOC1=O
not listed: [1] | [7]
inactive: all other assays above

O=[N+]([O-])c1ccc(CBr)cc1
active: [11] 27.2 µM
not listed: [2] | [5] | [6] | [18] | [19] | [20]
inactive: all other assays above

CCC#N
not listed: [5] | [7] | [17] | [18]
inactive: all other assays above

ClC(Cl)(Cl)C(Cl)(Cl)Cl
not listed: [7] | [16] | [18] | [19] | [20]
inactive: all other assays above

COC(=O)C(c1ccccc1)C1CCCCN1 (stereo unspecified)
not listed: [3] | [4] | [16] | [18]
inactive: all other assays above

O=C(Nc1ccccc1)c1ccccc1I
not listed: [5] | [6] | [18] | [19] | [20]
inactive: all other assays above

O=c1oc2ccccc2c(O)c1C1CCCc2ccccc21 (stereo unspecified)
active: [13] 48.6 µM
not listed: [3] | [7] | [19] | [20]
inactive: all other assays above

CC(C)(C)C(=O)C(Oc1ccc(Cl)cc1)n1cncn1 (stereo unspecified)
not listed: [2] | [6] | [7] | [19] | [20]
inactive: all other assays above

OCCBr
not listed: [16] | [18]
inactive: all other assays above

CCCCOC(=O)c1ccccc1C(=O)O
not listed: [4] | [5] | [6] | [18]
inactive: all other assays above

— PubChem BioAssay (Tox21)
